PubChem BioAssay (NCATS)
“And” between values parts separate entries of the source, which are not always exact repeats. Equal entries are not always repeated. Inconclusive results are not listed. The source made the active and inactive calls. The call rests on the fitted dose curve; in most records, active means well fitted inhibition curve with a large enough effect; inconclusive means small, poorly fitted or top-dose-only effect; inactive means flat fitted curve, though single readings scatter. Residues, ends and D or L forms follow the SMILES beside them. *: point of attachment. Cbz = O=C(OCc1ccccc1)*

Legend:
CRL-7250 = normal cell line; assay: Cytotoxic Profiling of Annotated Libraries Using Quantitative High-Throughput Screening (AID 1296008); conditions: Five cell lines viability, CellTiter-Glo ATP luminescence, 48-72 h; max response: hits give low values
Procedure, shortened: (§1)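 Compounds were pin-transferred onto cells and incubated 48 or 72 hr at 37 degree Celsius, 95% humidity. CellTiter-Glo was added, plates sat 10 min at room temperature, then ATP-coupled luminescence was imaged as the viability read-out.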

HEK293 = assay: as above; conditions: Five cell lines viability, CellTiter-Glo ATP luminescence, 48-72 h; max response: hits give low values
Procedure, shortened: as §1

HaCat [1] = assay: as above; conditions: Five cell lines viability, CellTiter-Glo ATP luminescence, 48-72 h; max response: hits give low values
Procedure, shortened: as §1

NIH3T3 = assay: as above; conditions: Five cell lines viability, CellTiter-Glo ATP luminescence, 48-72 h; max response: hits give low values
Procedure, shortened: as §1

MCC-13 = assay: qHTS assay to identify novel small-molecules to repurpose for Merkel cell carcinoma treatment (AID 1296009); conditions: MCC and control cell lines, CellTiter-Glo viability, 72 h; series mostly up to 46 µM
Procedure, shortened: (§2)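 Viability readout: ATP luminescence (CellTiter-Glo) after 72 hr drug exposure at 37 degree celsius. Dose-response format was 8 points for NPC and 11 points for MIPE; data normalized to in-plate controls.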

KB-3-1 = assay: Cytotoxic Profiling of Annotated Libraries Using Quantitative High-Throughput Screening (AID 1296008); conditions: Five cell lines viability, CellTiter-Glo ATP luminescence, 48-72 h; max response: hits give low values
Procedure, shortened: as §1

HEK293T = assay: qHTS assay to identify novel small-molecules to repurpose for Merkel cell carcinoma treatment (AID 1296009); conditions: MCC and control cell lines, CellTiter-Glo viability, 72 h; series mostly up to 44.8 µM
Procedure, shortened: as §2

HACAT [2] = assay: as above; conditions: MCC and control cell lines, CellTiter-Glo viability, 72 h; at 44.8 µM (top of the series) unless noted
Procedure, shortened: as §2
Further: nearly all actives have a fitted effect of over 60% in size.
On the % scale 0 is the no-effect control and ±100 the full control effect; potency means the concentration at half of the fitted maximal effect.

COc1cc(C(=O)NC2CCN(C)CC2)ccc1Nc1ncc2c(n1)N(C1CCCC1)CCC(=O)N2C(C)C
active: Potency (HEK293) 8330 nM | Potency (NIH3T3) 1.32 µM
inactive: max response (CRL-7250) -17.1% | max response (HaCat [1]) -42.1%

CS[C@H]1SC[C@@H]2C(=O)N(C)[C@H](C(C)C)C(=O)OC[C@H](NC(=O)c3cnc4ccccc4n3)C(=O)N[C@H](C)C(=O)N(C)[C@@H]1C(=O)N(C)[C@H](C(C)C)C(=O)OC[C@H](NC(=O)c1cnc3ccccc3n1)C(=O)N[C@H](C)C(=O)N2C
active: Potency (CRL-7250) 0.0074 µM | Potency (HEK293) 5.3 nM | Potency (HaCat [1]) 11.8 nM | Potency (MCC-13) 29.6 nM

CN(C)c1ccc(C(=O)NCCCCCCC(=O)NO)cc1
active: Potency (CRL-7250) 2.64 µM | Potency (HEK293) 1870 nM | Potency (HaCat [1]) 4690 nM | Potency (KB-3-1) 2350 nM | Potency (NIH3T3) 3.72 µM | Potency (MCC-13) 4180 nM

CCc1nc(-c2cccc(C)c2)c(-c2ccnc(NC(=O)c3ccccc3)c2)s1
inactive: outcome (CRL-7250) | max response (HaCat [1]) -12.8% and -8.84% | max response (KB-3-1) -16.2% | Potency (MCC-13)
active: Potency (HEK293) 14800 nM

CC(C)(O)Cn1c(NC(=O)c2ccc(-c3cn[nH]c3)s2)nc2cc(CN3CCOCC3)ccc21
active: Potency (CRL-7250) 1.66 µM | Potency (HEK293) 526 nM | Potency (HaCat [1]) 1320 nM | Potency (KB-3-1) 1050 nM | Potency (NIH3T3) 2.35 µM | Potency (MCC-13) 2960 nM

COc1cc(C=CC(=O)CC(=O)C=Cc2ccc(O)c(OC)c2)ccc1O
active: Potency (CRL-7250) 34 µM | Potency (HEK293) 24100 nM | Potency (KB-3-1) 38200 nM

CC(Cc1ccc(O)c(O)c1)(NN)C(=O)O (configuration not stated)
inactive: outcome (CRL-7250) | max response (HEK293) -17.2% | max response (HaCat [1]) -11% | max response (KB-3-1) -1.08% | max response (NIH3T3) -2.89% | Potency (MCC-13)

CN(CC(=O)N(Cc1ccc(C2CCCCC2)cc1)c1ccc(C(=O)O)c(O)c1)S(=O)(=O)c1c(F)c(F)c(F)c(F)c1F
inactive: outcome (CRL-7250) | outcome (HEK293) | max response (HaCat [1]) -3.31% | outcome (NIH3T3) | Potency (HEK293T)

O=C(c1ccc(F)cc1)N1CCC[C@H](c2nc(-c3ccc(F)cc3)no2)C1
inactive: max response (CRL-7250) 3.37% | max response (HEK293) -0.935% | outcome (HaCat [1]) | outcome (NIH3T3) | outcome (HACAT [2]) | Potency (MCC-13)

CC(C)C[C@@H](C=O)NC(=O)[C@H](CC(C)C)NC(=O)[C@H](CC(C)C)NC(=O)OCc1ccccc1 (Cbz-Leu-Leu-Leu-aldehyde)
active: Potency (CRL-7250) 1.66 µM | Potency (HEK293) 1050 nM | Potency (HaCat [1]) 3320 nM | Potency (NIH3T3) 2.96 µM | Potency (MCC-13) 2640 nM

CCNC(=O)Nc1ccc(-c2nc3c(c(N4CCOC[C@H]4C)n2)CCN(C2COC2)C3)cc1
active: Potency (CRL-7250) 0.296 µM | Potency (HEK293) 743 nM | Potency (KB-3-1) 1320 nM | Potency (NIH3T3) 5.9 µM

Cc1cn([C@@H]2O[C@H](CO)[C@@H](O)[C@H]2F)c(=O)[nH]c1=O
inactive: max response (CRL-7250) -5.97% | max response (HEK293) -1.3% | max response (HaCat [1]) -13.3% | outcome (KB-3-1) | outcome (NIH3T3) | Potency (MCC-13)

FC(F)c1nc2ccccc2n1-c1nc(N2CCOCC2)nc(N2CCOCC2)n1
inactive: Potency (MCC-13)
active: Potency (CRL-7250) 590 nM and 1.16 µM | Potency (HEK293) 1460 nM | Potency (HaCat [1]) 3260 nM | Potency (KB-3-1) 2590 nM | Potency (NIH3T3) 662 nM and 1.64 µM

CN[C@@H]1C[C@H]2O[C@@](C)([C@H]1OC)n1c3ccccc3c3c4c(c5c6ccccc6n2c5c31)C(=O)N[C@H]4O
active: Potency (CRL-7250) 0.264 µM | Potency (HEK293) 469 nM | Potency (HaCat [1]) 1480 nM | Potency (KB-3-1) 2640 nM | Potency (NIH3T3) 0.166 µM | Potency (MCC-13) 332 nM

CCc1c(O)cc(O)c(C(=O)c2ccc(OCCN3CCOCC3)c(OC)c2)c1CC(=O)N(CCOC)CCOC
inactive: Potency (MCC-13)
active: Potency (CRL-7250) 1.32 µM | Potency (HEK293) 833 nM | Potency (NIH3T3) 11.8 µM

FC(F)(F)c1ccc(Nc2nc3ccc(Oc4ccnc(-c5ncc(C(F)(F)F)[nH]5)c4)cc3[nH]2)cc1
inactive: max response (HaCat [1]) -7.61% and -42.8%
active: Potency (CRL-7250) 13.2 µM and 14.6 µM

COC(=O)[C@@H]1[C@H]2C[C@@H]3c4[nH]c5ccccc5c4CCN3C[C@@H]2CC[C@@H]1O
inactive: outcome (CRL-7250) | outcome (HaCat [1]) | max response (KB-3-1) 1.87% | max response (NIH3T3) -9.61% | outcome (HACAT [2]) | Potency (HEK293T) | Potency (MCC-13)

c1coc(CNc2ncnc3nc[nH]c23)c1
inactive: outcome (CRL-7250) | outcome (HaCat [1]) | max response (KB-3-1) -3.01% | max response (NIH3T3) 0.142% | outcome (HACAT [2]) | Potency (HEK293T) | Potency (MCC-13)

C[C@@]12C[C@@]3(O)O[C@@H](O1)[C@]1(COC(=O)c4ccccc4)[C@@H]3C[C@@]12O[C@@H]1O[C@H](CO)[C@@H](O)[C@H](O)[C@@H]1O
inactive: max response (CRL-7250) 4.21% | outcome (HaCat [1]) | outcome (KB-3-1) | outcome (NIH3T3) | outcome (HACAT [2]) | Potency (MCC-13)

CCN(CC)CCCCNc1ncc2c(n1)N(C)C(=O)N(c1c(Cl)c(OC)cc(OC)c1Cl)C2
active: Potency (CRL-7250) 14.8 µM | Potency (HEK293) 2090 nM
inactive: max response (KB-3-1) -30% | Potency (MCC-13)
